Assay results reported in PubChem BioAssay AID1159580 (chemical genetic matrix, 2015).
Where “and” joins values, the source holds several entries; their conditions need not be identical. Identical values can stand only once. In all, about 5,500 compounds went through this assay and about 2,000 (36%) were called active. Inconclusive results (about 18%) are left out. Cut-off read from the data, not from the text of the source: active = normalized growth mostly below about 0.91 (no sharp cut-off); inconclusive = no clear call, values can overlap the other calls; inactive = mostly above about 0.92. This is one part of the list.

Test: chemical genetic growth profiling, strain panel (AID 1159580);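 note: tested at 20 µM; growth read once vehicle control cultures reached saturation at 30 °C; 1 = growth at the plate median or of vehicle wells; lower values mean less growth of the strain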
Conditions: growth OD

Measured: normalized growth

CN(C)CCCN1c2ccccc2Sc2ccccc21
inactive: S. cerevisiae deletion strains, locus YJR075W, strain HOC1, hits give low values 0.995 and 1 | S. cerevisiae deletion strains, locus YKL009W, strain mrt4, hits give low values 1.02 | S. cerevisiae deletion strains, locus YKL068W, hits give low values 1.01 | S. cerevisiae deletion strains, locus YKL085W, strain MDH1 (second series), hits give low values 1 | S. cerevisiae deletion strains, locus YKL085W, strain MDH1, hits give low values 1 | S. cerevisiae deletion strains, locus YKL160W, strain elf1, hits give low values 1.04 | S. cerevisiae deletion strains, locus YKL190W, strain CNB1, hits give low values 1 | S. cerevisiae deletion strains, locus YKR001C, strain vps1, hits give low values 1.02 | S. cerevisiae deletion strains, locus YKR026C, strain gcn3, hits give low values 0.989 | S. cerevisiae deletion strains, locus YKR091W, strain srl3, hits give low values 0.984 | S. cerevisiae deletion strains, locus YLL001W, strain dnm1, hits give low values 0.978 | S. cerevisiae deletion strains, locus YLL026W, hits give low values 0.98 | S. cerevisiae deletion strains, locus YLL041C, strain sdh2, hits give low values 0.99 | S. cerevisiae deletion strains, locus YLR027C, strain aat2, hits give low values 0.999 | S. cerevisiae deletion strains, locus YLR039C, strain RIC1, hits give low values 1.19 | S. cerevisiae deletion strains, locus YLR058C, strain SHM2, hits give low values 1 | S. cerevisiae deletion strains, locus YLR102C, strain apc9, hits give low values 1.01 | S. cerevisiae deletion strains, locus YLR113W, strain HOG1, hits give low values 1.01 | S. cerevisiae deletion strains, locus YLR221C, strain rsa3, hits give low values 0.992 | S. cerevisiae deletion strains, locus YLR258W, strain gsy2, hits give low values 0.983 | S. cerevisiae deletion strains, locus YLR262C, strain YPT6 (second series), hits give low values 1.01 | S. cerevisiae deletion strains, locus YLR262C, strain YPT6, hits give low values 1.23 | S. cerevisiae deletion strains, locus YLR268W, strain sec22, hits give low values 1.01 | S. cerevisiae deletion strains, locus YLR320W, strain mms22, hits give low values 0.996 | S. cerevisiae deletion strains, locus YLR330W, strain CHS5, hits give low values 1.01 | S. cerevisiae deletion strains, locus YLR342W, strain FKS1 (second series), hits give low values 0.99 | S. cerevisiae deletion strains, locus YLR342W, strain FKS1, hits give low values 0.977 | S. cerevisiae deletion strains, locus YLR357W, strain rsc2, hits give low values 0.989 | S. cerevisiae deletion strains, locus YLR370C, strain arc18, hits give low values 1 | S. cerevisiae deletion strains, locus YLR371W, strain rom2, hits give low values 1.01 | S. cerevisiae deletion strains, locus YLR384C, strain iki3, hits give low values 0.997 | S. cerevisiae deletion strains, locus YLR418C, strain cdc73, hits give low values 0.988 | S. cerevisiae deletion strains, locus YML016C, strain PPZ1, hits give low values 1.01 | S. cerevisiae deletion strains, locus YML032C, strain rad52, hits give low values 1.01 | S. cerevisiae deletion strains, locus YML120C, strain ndi1, hits give low values 0.99 | S. cerevisiae deletion strains, locus YML124C, strain tub3, hits give low values 1.01 | S. cerevisiae deletion strains, locus YMR058W, strain fet3, hits give low values 0.982 | S. cerevisiae deletion strains, locus YMR078C, strain ctf18, hits give low values 1.01 | S. cerevisiae deletion strains, locus YMR125W, strain sto1, hits give low values 0.947 | S. cerevisiae deletion strains, locus YMR129W, hits give low values 1 | S. cerevisiae deletion strains, locus YMR205C, strain PFK2, hits give low values 1 | S. cerevisiae deletion strains, locus YMR223W, strain ubp8, hits give low values 0.999 | S. cerevisiae deletion strains, locus YMR231W, strain pep5, hits give low values 0.986 | S. cerevisiae deletion strains, locus YMR263W, strain SAP30, hits give low values 0.999 and 0.981 | S. cerevisiae deletion strains, locus YMR307W, strain GAS1, hits give low values 1.03 and 1.02 | S. cerevisiae deletion strains, locus YNL067W, strain RPL9B, hits give low values 0.988 | S. cerevisiae deletion strains, locus YNL071W, strain lat1, hits give low values 0.996 | S. cerevisiae deletion strains, locus YNL128W, strain TEP1, hits give low values 1.01 and 0.994 | S. cerevisiae deletion strains, locus YNL153C, strain GIM3, hits give low values 1.09 | S. cerevisiae deletion strains, locus YNL175C, strain NOP13, hits give low values 0.983 | S. cerevisiae deletion strains, locus YNL183C, strain NPR1, hits give low values 0.965 | S. cerevisiae deletion strains, locus YNL209W, strain ssb2, hits give low values 0.971 | S. cerevisiae deletion strains, locus YNL224C, strain SQS1, hits give low values 1.01 | S. cerevisiae deletion strains, locus YNL233W, strain BNI4, hits give low values 1.01 | S. cerevisiae deletion strains, locus YNL248C, strain rpa49, hits give low values 0.976 | S. cerevisiae deletion strains, locus YNL250W, strain rad50, hits give low values 1.01 | S. cerevisiae deletion strains, locus YNL271C, strain bni1, hits give low values 1.01 | S. cerevisiae deletion strains, locus YNL298W, strain CLA4, hits give low values 1 | S. cerevisiae deletion strains, locus YNL307C, strain MCK1, hits give low values 1.02 | S. cerevisiae deletion strains, locus YNL322C, strain KRE1 (second series), hits give low values 1.01 | S. cerevisiae deletion strains, locus YNL322C, strain KRE1, hits give low values 1 and 0.958 | S. cerevisiae deletion strains, locus YNR049C, strain mso1, hits give low values 0.996 | S. cerevisiae deletion strains, locus YNR052C, strain pop2, hits give low values 1.01 | S. cerevisiae deletion strains, locus YOL006C, strain TOP1, hits give low values 0.983 | S. cerevisiae deletion strains, locus YOL012C, strain htz1 0.964 | S. cerevisiae deletion strains, locus YOL147C, strain pex11, hits give low values 1.01 | S. cerevisiae deletion strains, locus YOR001W, strain rrp6, hits give low values 0.96 | S. cerevisiae deletion strains, locus YOR061W, strain CKA2, hits give low values 1.01 | S. cerevisiae deletion strains, locus YOR069W, strain VPS5, hits give low values 0.995 | S. cerevisiae deletion strains, locus YOR070C, strain gyp1, hits give low values 0.986 | S. cerevisiae deletion strains, locus YOR080W, strain dia2, hits give low values 1.01 | S. cerevisiae deletion strains, locus YOR083W, strain WHI5 (second series), hits give low values 0.98 | S. cerevisiae deletion strains, locus YOR083W, strain WHI5, hits give low values 0.971 | S. cerevisiae deletion strains, locus YOR106W, strain vam3, hits give low values 0.968 | S. cerevisiae deletion strains, locus YOR136W, strain idh2, hits give low values 1.02 | S. cerevisiae deletion strains, locus YOR144C, strain elg1, hits give low values 1.01 | S. cerevisiae deletion strains, locus YOR184W, strain ser1, hits give low values 1.08 | S. cerevisiae deletion strains, locus YOR231W, strain MKK1, hits give low values 0.986 | S. cerevisiae deletion strains, locus YOR265W, strain rbl2, hits give low values 1 | S. cerevisiae deletion strains, locus YOR270C, strain vph1, hits give low values 0.898 | S. cerevisiae deletion strains, locus YOR290C, strain snf2, hits give low values 1.01 | S. cerevisiae deletion strains, locus YOR316C, strain cot1, hits give low values 1.02 | S. cerevisiae deletion strains, locus YPL051W, strain arl3, hits give low values 1 | S. cerevisiae deletion strains, locus YPL055C, strain LGE1, hits give low values 1.01 | S. cerevisiae deletion strains, locus YPL078C, strain atp4, hits give low values 1.01 | S. cerevisiae deletion strains, locus YPL106C, strain sse1, hits give low values 0.999 | S. cerevisiae deletion strains, locus YPL240C, strain hsp82, hits give low values 0.985 | S. cerevisiae deletion strains, locus YPL241C, strain CIN2, hits give low values 0.999 | S. cerevisiae deletion strains, locus YPL256C, strain CLN2, hits give low values 1.01 | S. cerevisiae deletion strains, locus YPR119W, strain clb2, hits give low values 1 | S. cerevisiae deletion strains, locus YPR141C, strain kar3, hits give low values 1.01 | S. cerevisiae deletion strains, locus YPR163C, strain tif3, hits give low values 1.01 | S. cerevisiae deletion strains, locus YPR167C, strain met16, hits give low values 1.01 | S. cerevisiae deletion strains, strain wtn01, hits give low values 1.02 | S. cerevisiae strains, strain wild type, hits give low values 0.992
